Source: PubChem (The Scripps Research Institute Molecular Screening Center)
This is a sample that favours compounds with a hit; in the whole collection about 4.1% have one here.
hgDAF-12 ag – agonists of H. glycines DAF-12 nuclear receptor; HEK293 GAL4-hgDAF12 UAS-luciferase reporter, agonist luminescence; normalized to butyrate control; activation, % at 6.8 µM; 370,000 compounds, 1.8% hits; AID 687014;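 active means activation above a cutoff set at the mean of all screened compounds plus 3 SD, cut at about 10% in these data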
DAX1 inh-1 – inhibitors of human orphan nuclear receptor DAX1 (NR0B1); 340,000 compounds, 0.99% hits; AID 504766; P51843; HEK293 Gal4-DAX1 luciferase reporter, luminescence; inhibition, % at 6.75 µM;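 active means inhibition above the mean over all tested compounds plus 3 SD, cut at about 4.2% in these data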;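 further: inhibition shows as a rise in luminescence from relieved DAX1 repression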
Target sequence (P51843 207-470 limits assumed): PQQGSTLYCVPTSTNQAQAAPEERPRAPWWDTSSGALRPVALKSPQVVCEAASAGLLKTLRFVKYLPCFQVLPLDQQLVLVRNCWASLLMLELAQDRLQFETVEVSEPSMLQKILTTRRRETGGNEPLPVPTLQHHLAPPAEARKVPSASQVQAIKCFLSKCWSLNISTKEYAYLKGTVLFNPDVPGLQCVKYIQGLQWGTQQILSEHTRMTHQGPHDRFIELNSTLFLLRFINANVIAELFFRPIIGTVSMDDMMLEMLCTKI
ssDAF-12 act – S. stercoralis DAF-12 activation, primary screen | HEK293 ssDAF-12/GRIP1 lit1-tk-luc reporter, luminescence; % of 3 µM dafachronic acid response | activation, % at 6.8 µM | 370,000 compounds, 1% hits;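 active means activation above the mean over all tested compounds plus 3 SD, cut at about 0.9% in these data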
hcDAF12 agonist – H. contortus DAF-12 activation, primary screen | AID 652067 | activation, % at 6.8 µM | 370,000 compounds, 1.4% hits | HEK293 hcDAF-12 lit1-tk-luc reporter, luminescence; 0% DMSO, 100% Δ7-dafachronic acid;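 active means activation above the mean of all tested compounds plus 3 SD, cut at about 5.5% in these data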
DAX1 inh-2 – DAX1 (NR0B1) inhibition, primary screen | HEK293T StAR-luciferase reporter, SF-1/DAX-1 repression relief | inhibition, % at 6.8 µM | 370,000 compounds, 1.1% hits;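 active means inhibition above the mean over all tested compounds plus 3 SD, cut at about 3.6% in these data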;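 further: higher inhibition means more luminescence from relief of DAX-1 repression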
Of the large screens only hits and unclear results are named; the others gave an inactive call.

CCCC1CCC2(CC1)CCC2OC(=S)Nc1ccccc1Cl (centres undefined)	none (no result: DAX1 inh-1, DAX1 inh-2)
O=C(NNC(=O)c1cc2ccccc2o1)c1ccc(F)cc1	none
CCCC[C@@H]1C(=O)N2N=Cc3ccccc3[C@H]2N2N=Cc3ccccc3[C@@H]12	none (no result: DAX1 inh-1)
O=c1c(CN2CCN(c3cccc(Cl)c3)CC2)coc2c(Cl)cc(Cl)cc12	none
CCC[C@H]1CN(c2ccccc2)C(=O)[C@@H]1CC(=O)Nc1ccc(Br)cc1	DAX1 inh-1 7.8
CC(=O)c1ccc(NS(=O)(=O)c2cccc(C)c2)cc1	hgDAF-12 ag 12
COc1ccc(CCNC(=O)Cc2nn(C)c(=O)c3ccccc23)cc1OC	none
Cc1ccc(Cl)cc1-c1cc(C(=O)Nc2ccc(F)cc2)[nH]n1	DAX1 inh-2 4.1 (no result: DAX1 inh-1)
Cc1cccc(C(=O)Nc2ccc3c(c2)nc(C)n3C)c1	none
Oc1ccc2ccccc2c1C=NN1CCN(Cc2ccc(Cl)cc2)CC1	none (no result: DAX1 inh-1)
Cn1c(SCc2ccccc2)nnc1-c1ccc(O)cc1	ssDAF-12 act 0.9
CCN(CC)c1ccc(C=C2C(=O)OC(C)(C(C)(C)C)OC2=O)cc1 (centres undefined)	DAX1 inh-1 4.9
Cc1sc2nc(COC(=O)CNC(=O)c3ccc(F)cc3Cl)[nH]c(=O)c2c1C	none (no result: DAX1 inh-1)
COc1cc(-c2cc(NC=O)c3ncc(-c4ccc(C(C)=O)cc4)n3c2)ccc1O	hgDAF-12 ag 11 (no result: DAX1 inh-1)
CSc1nc2c(C)c(C)c(C)c(C)c2[nH]1	DAX1 inh-1 5.1
COc1cccc(NC(=O)c2ncc(Cl)c(Cl)c2Cl)c1	hgDAF-12 ag 11
COCCn1c(C)cc(C(=O)COC(=O)C23CC4CC(CC(O)(C4)C2)C3)c1C	DAX1 inh-2 4.5
O=C(NCCN1CCOCC1)c1cc(-c2ccc(Br)cc2)on1	none
O=C(CSc1ccccn1)Nc1nc2ccccc2s1	none
Cc1cccnc1Nc1nc(-c2ccc(O)cc2)cs1	none
CCCCOCCCNC(=O)C[C@H]1C[C@@]2(C(=O)OC)C(=C[C@H](C(C)C)O[C@@H]2C2CC2)N(Cc2ccc3c(c2)OCO3)C1=O	none (no result: DAX1 inh-1)
Cc1ccc(Cc2c(-c3cccc(Br)c3)nc3ccc(Cl)cn23)cc1	none (no result: DAX1 inh-1)
C[C@H]1[C@@H](NC(=O)c2ccc(Cl)c(C(F)(F)F)c2)CC[C@@]23CCCN2C(=O)CCC[C@@H]13	none (no result: DAX1 inh-1, DAX1 inh-2)
Cc1ccccc1NC(=O)C1CCCN1S(=O)(=O)c1cccnc1 (centres undefined)	none (no result: DAX1 inh-1)
COc1ccc(Cn2c(=O)[nH]c3cc(C(=O)NCc4ccc5c(c4)OCO5)ccc3c2=O)cc1	none
O=C(Nc1ccc2c(c1)OCO2)c1ccc(=O)[nH]n1	none
Cc1ccccc1NC(=O)CSc1nnc(-c2cc(-c3ccccc3)n[nH]2)n1N	none (no result: DAX1 inh-1)
COC(=O)c1n[nH]c2ccccc12	ssDAF-12 act 1.0, hcDAF12 agonist 6.2
C/C(=N\Nc1ccc([N+](=O)[O-])cc1)c1cc2ccccc2o1	hcDAF12 agonist 6.4
O=C(NC(=S)NCc1cccnc1)c1ccccc1F	none
COc1ccc(-c2cc(NC(=O)Cc3c(C)[nH]c4ccccc34)ccc2Nc2cccnc2)cc1F	none (no result: DAX1 inh-1)
CCN(CC)CCCNC(=O)CC1Oc2ccccc2NC1=O (centres undefined)	none (no result: DAX1 inh-1)
Oc1c(/C=N/c2ncn[nH]2)ccc2ccccc12	ssDAF-12 act 1.2
O=C(Nc1ccc(Cl)cc1)[C@@H]1[C@@H]2C(=O)N(c3cccc(F)c3)C(=O)[C@@H]2[C@H]2C=CC=NN21	none
O=C(NCc1ccc(Cl)cc1)C(=O)NCC1OCCN1C(=O)c1cccs1 (centres undefined)	hcDAF12 agonist 6.2
Cc1cc(C(=O)Nc2ccc(N3CCCCC3)cc2)no1	hgDAF-12 ag 11.4
COC(=O)[C@@]12CCCCC3=C1N(CCC3)C(=O)[C@H]2CC(=O)N1CCCC1	none (no result: DAX1 inh-1)
Cc1nc(C)c(-c2csc(Nc3ccccn3)n2)s1	none
COc1cccc(-c2cc(C(=O)Nc3ccccc3)c3ccccc3n2)c1	none (no result: DAX1 inh-1)
COc1ccc(S[C@]2(C(=O)N3CCN(c4ncccn4)CC3)CC(=O)N(S(=O)(=O)c3ccc(F)cc3)[C@@H]2c2ccc(OC)cc2)cc1	none (no result: DAX1 inh-1)
CCC(=O)c1ccc(OCc2ccc(C#N)cc2)cc1	hgDAF-12 ag 12
COC(=O)c1ccc(C(=O)OC)c(NC2=NS(=O)(=O)c3ccccc32)c1	none
CCN1CCN(CC(=O)c2c[nH]c3ccccc23)CC1	hcDAF12 agonist 5.6
CC(C)CN1C(=O)C[C@@]2(C(=O)N(C)c3ccc(NS(=O)(=O)c4ccc(F)cc4)cc32)C1c1ccccc1 (some centres undefined)	none (no result: DAX1 inh-1)
Cc1ccc2nc(SCc3nc4ccccc4c(=O)[nH]3)[nH]c2c1	hgDAF-12 ag 11.4
O=C(NC1CCCCN(Cc2cccc(Cl)c2)C1=O)c1c(F)cccc1F (centres undefined)	none (no result: DAX1 inh-1)
CCC(C)N(C(=O)CSc1nnc(-c2cc(OC)c(OC)c(OC)c2)o1)C(C)CC (centres undefined)	none (no result: DAX1 inh-1)
CNS(=O)(=O)c1ccc(NC(=O)c2cnn3c(C(F)F)cc(-c4ccccc4)nc23)cc1	none
C=CCNc1nc(Cl)nc(Nc2ccc(OC)cc2)n1	ssDAF-12 act 1.3
Cc1ccc(S(=O)(=O)N2CCN(C(=O)Cn3c(=O)oc4ccccc43)CC2)cc1	ssDAF-12 act 1.0
Cc1ccc(NC(=O)c2nc[nH]c2C(=O)Nc2ccc(C)cc2)cc1	none
CC(=O)Nc1ccc2c(c1)Cc1c(F)cccc1-2	hgDAF-12 ag 11, DAX1 inh-2 4.3
O=C(Nc1ccc(C(O)(C(F)(F)F)C(F)(F)F)cc1)c1ccc(F)cc1Cl	none (no result: DAX1 inh-1, DAX1 inh-2)
COc1ccccc1N1CCN(/N=C/c2cccc(O)c2)CC1	hgDAF-12 ag 12.0
CCCC1CCC2(CCC(=O)N2CCOC)CC1 (centres undefined)	none (no result: DAX1 inh-1)
NNC(=O)c1ccc2c(c1)S(=O)(=O)NNC2=O	hgDAF-12 ag 11
CC(=O)c1cccc(NC(=S)NC(=O)c2ccccc2Cl)c1	none
COc1cccc(OC)c1C(=O)NNC(=O)c1cccc(COc2ccc3c(c2)CCC3)c1	hgDAF-12 ag 12
NS(=O)(=O)c1ccc(CCNC(=S)NC2CCCC2)cc1	none
COC(=O)c1ccccc1NC(=O)COC(=O)C1CCCCC1	DAX1 inh-1 4.4
CCc1nc(SC)[nH]c(=O)c1C	none
O=c1cc(-c2ccc(O)c(O)c2)oc2c1ccc1ccccc12	none
COc1ccccc1C(=O)NCCC(=O)Nc1ccc(C)cn1	hcDAF12 agonist 5.7
Nc1nc2ccc(Oc3ccccc3)cc2s1	hgDAF-12 ag 12
O=C(O)c1ccc(N/N=C/C=C/c2ccccc2[N+](=O)[O-])cc1	hgDAF-12 ag 12, ssDAF-12 act 3.6
C#CCCN([C@@H](CC(C)C)C(=O)OC)S(=O)(=O)c1ccc(F)cc1Br	none (no result: DAX1 inh-1)
